KCNQ2 enhance: potentiators of rat KCNQ2 potassium channel; CHO-K1 KCNQ2, FluxOR thallium flux fluorescence; active compounds read high; B-score at 10 µM; 0.54% of 310,000 active;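 active = fluorescence ratio B-score at least 3 SD of library B-scores, with initial fluorescence B-score within 3 of them, cut at about 5.3 in these data; same plate scores as AID 2156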;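 also: B-score of peak minus minimum over baseline fluorescence ratio after K+ and Tl+ stimulus; positive B-score means potentiation of KCNQ2 with more thallium influx and brighter signal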
KCNQ2 block: blocks the rat KCNQ2 potassium channel. CHO-K1 KCNQ2, FluxOR thallium flux, 20 min; active compounds read low. B-score at 10 µM. O88943. 1.1% of 310,000 active;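 active = fluorescence ratio B-score at most minus 3 library SDs, with starting brightness B-score within 2 library SDs, cut at about -5.5 in these data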
Kir21 confirm: confirmation of mouse Kir2.1 potassium channel inhibitors. Tl flux remaining, % of negative control (active compounds read low), % at 10 µM. 41% of 2,300 active. shares compounds with KCNQ2 enhance. Kir2.1-expressing cells, FluxOR thallium flux fluorescence; active compounds read low;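 active = Primary-screen hit whose thallium flux fell at least 3 control SD below untreated wells in both duplicates, with normal baseline fluorescence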
HEK293 Tl flux: alters thallium flux in parental HEK293 cells, Kir2.1 counter-screen | FluxOR signal as % of negative control (100 = no effect), % at 10 µM | FluxOR thallium flux fluorescence; 0% = unstimulated blank wells | shares compounds with KCNQ2 enhance | 19% of 2,300 active | AID 2105;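 active = dye signal at least 3 control SD above or below untreated wells in both duplicates, raw fluorescence within 3, either direction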;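 also: percent is based on the flux ratio of peak minus minimum fluorescence over baseline F0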
CHO-K1 ctr: parental CHO-K1 activity in KCNQ2 potentiator counter-screen; parental CHO-K1 cells, FluxOR thallium flux fluorescence; zero = vehicle mean+3SD, 100% = vehicle-minus-blank window; 43% of 1,200 active; shares compounds with KCNQ2 enhance; activity increase over 3SD of controls, % at 10 µM;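 active = signal rise of at least 3 SD above the untreated control mean, in both duplicate wells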;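 also: counter screen of KCNQ2 potentiator hits so any rise reflects channel-independent effects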
KCNQ1 sel pot: tests whether KCNQ2 potentiators also act on human KCNQ1; activation over 3SD threshold, % at 10 µM; AID 2283; CHO KCNQ1 stable, FluxOR thallium flux fluorescence; beyond 3SD, as % of vehicle-control signal; shares compounds with KCNQ2 enhance; 28% of 1,200 active;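 active = fluorescence ratio rise of at least 3 SD of vehicle wells above their mean, in both replicate wells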
KCNQ2 pot confirm: confirmation of rat KCNQ2 potassium channel potentiators; shares compounds with KCNQ2 enhance; CHO-KCNQ2 cells, FluxOR thallium flux fluorescence; AID 2287; potentiation, less the hit threshold, % at 10 µM; 68% of 1,200 active;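 active = fluorescence ratio rising 3 SD or more over the vehicle control mean in both replicates, plus primary screen hit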;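 also: peak minus minimum thallium fluorescence divided by baseline after K/Tl stimulus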
Kir21 spec: selectivity of KCNQ2 potentiators: effect on mouse Kir2.1. shares compounds with KCNQ2 enhance. HEK293 Kir2.1, FluxOR thallium flux fluorescence. activity over 3SD threshold, % at 10 µM. 2% of 1,200 active;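 active = fluorescence ratio rise of at least 3 SD above the vehicle-control mean, seen in both replicates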
KCNQ2 W236L MoA: KCNQ2 potentiators acting on retigabine-insensitive rat KCNQ2 W236L mutant; shares compounds with KCNQ2 enhance; CHO KCNQ2-W236L, automated patch clamp current; current increase over 3SD of negative controls (%), active compounds read high, % at 25 µM; 10% of 940 active;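 active = current increase at least 3 SD of the untreated controls above them in both duplicate recordings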
Each line names hits and unclear results; the compound was inactive in the other large screens (follow-up assays come after a bar, where shown). Hits are enriched below; roughly 1.6% of the tested compounds scored in any of these assays.

O=C(Nc1cccc(Cl)c1)C1CCN(C(=O)c2cccs2)CC1	none (no result: KCNQ2 enhance)
CCOc1ccccc1/C=C(\C#N)C(=O)NC1CC1	none (no result: KCNQ2 enhance)
CCN(CC)S(=O)(=O)c1ccc(NC(=O)C2CCCN(C(=O)c3ccc(Cl)cc3)C2)cc1 (stereo not drawn)	none
CC(=O)c1ccc([N+](=O)[O-])c(CS(=O)(=O)c2ccccc2)c1	none (no result: KCNQ2 enhance)
Oc1c(Br)cc(Br)cc1C=Nc1cccnc1	KCNQ2 enhance 8.43 | Kir21 confirm inactive | HEK293 Tl flux inactive | CHO-K1 ctr inactive | KCNQ1 sel pot inactive | KCNQ2 pot confirm 17.2 | Kir21 spec inactive | KCNQ2 W236L MoA inactive
C=CCN1C(=O)c2ccc(C(=O)N(CC(C)C)c3c(N)n(CCCC)c(=O)[nH]c3=O)cc2C1=O	none (no result: KCNQ2 enhance)
Cc1ccc(-c2nc3ccccn3c2NCc2ccc3c(c2)OCO3)cc1	none (no result: KCNQ2 enhance) | Kir21 confirm 76% | HEK293 Tl flux inactive
CC(C)c1ccc(NC(=O)C(c2ccccc2)N(C)C(=O)c2cnccn2)cc1 (stereo not drawn)	none
COc1ccccc1C(=O)NNC1=C(C(=O)C(F)(F)F)CCC1	none
CC(C)c1ccc(C2CC(=O)c3cnc(N4CCc5ccccc5C4)nc3C2)cc1 (stereo not drawn)	none (no result: KCNQ2 enhance)
O=C(Cn1ncc2c3ccccc3n(Cc3ccccc3)c2c1=O)N1CCN(c2ncccn2)CC1	none
N#Cc1c(-c2cccs2)nc(SCc2ccc(Cl)cc2)[nH]c1=O	KCNQ2 enhance 6.11 | Kir21 confirm inactive | HEK293 Tl flux 59.5% | CHO-K1 ctr 4.4 | KCNQ1 sel pot 18.3 | KCNQ2 pot confirm 15.4 | Kir21 spec inactive | KCNQ2 W236L MoA inactive
CC(C)Cc1nc(SCC(=O)N2CCCCC2)c2c(=O)n(C)c(=O)n(C)c2n1	KCNQ2 enhance 26.8 | Kir21 confirm inactive | HEK293 Tl flux inactive | CHO-K1 ctr inactive | KCNQ1 sel pot inactive | KCNQ2 pot confirm 121.3 | Kir21 spec inactive | KCNQ2 W236L MoA inactive
O=C(NN1CC(C(=O)OCc2ccc(Br)cc2)CC1=O)c1ccccc1 (stereo not drawn)	KCNQ2 enhance 9.7 | Kir21 confirm inactive | HEK293 Tl flux inactive | CHO-K1 ctr 13 | KCNQ1 sel pot inactive | KCNQ2 pot confirm 55 | Kir21 spec inactive | KCNQ2 W236L MoA 3.6%
Cc1ccc(OC(C)C(=O)N2CC(=O)Nc3ccccc32)cc1 (stereo not drawn)	none (no result: KCNQ2 enhance)
COc1ccc(CNCc2cccc(Oc3ccccc3)c2)cc1	none | Kir21 confirm 10% | HEK293 Tl flux inactive
Cc1ccc(-c2ccc(/C=N\NC(=O)c3cc4c(ccc5ccccc54)o3)o2)cc1[N+](=O)[O-]	none
O=C(Nc1ccccc1)C1=C(c2ccccc2)S(=O)(=O)CCS1(=O)=O	KCNQ2 enhance 8.09 | Kir21 confirm inactive | HEK293 Tl flux inactive | CHO-K1 ctr inactive | KCNQ1 sel pot inactive | KCNQ2 pot confirm 3.7 | Kir21 spec inactive | KCNQ2 W236L MoA 3.5%
CC(CN1CCC(n2nccc2NC(=O)CCCc2ccccc2)CC1)c1ccccc1 (stereo not drawn)	none (no result: KCNQ2 enhance)
Cc1cccc(C)c1NC(=O)C1CC2CCC1C2 (stereo not drawn)	KCNQ2 enhance 6.19 | Kir21 confirm inactive | HEK293 Tl flux inactive | CHO-K1 ctr 2.9 | KCNQ1 sel pot 33.7 | KCNQ2 pot confirm inactive | Kir21 spec inactive | KCNQ2 W236L MoA inactive
CCCc1nnc(NC(=O)CCC(=O)Nc2ccc(Br)cc2)s1	none
COc1cc(C)nc(N(Cc2ccccc2)S(=O)(=O)c2ccccc2)n1	none (no result: KCNQ2 enhance)
Cc1cccc(OCC(=O)NNC(=O)C2CCN(c3ncnc4sc(C)c(C)c34)CC2)c1	none (no result: KCNQ2 enhance)
Cc1ccc2c(CC(=O)OCc3nc(N)nc(Nc4ccccc4C)n3)coc2c1	KCNQ2 enhance 11 | Kir21 confirm inactive | HEK293 Tl flux inactive | CHO-K1 ctr 17 | KCNQ1 sel pot inactive | KCNQ2 pot confirm 15 | Kir21 spec inactive | KCNQ2 W236L MoA inactive
